Data on 103 molecules can be found in PubChem BioAssay AID504832 (National Center for Advancing Translational Sciences (NCATS), 2011).

In all, about 310,000 compounds went through this assay and about 18,000 (5.8%) were called active. Where a call stands in place of a potency, no number is given. Not shown: some 22% with an inconclusive outcome. The full list was thinned out, with actives kept by preference. Values without a mark were called inactive. Calls come from the whole dose curve; as a rule, active = well fitted inhibition curve with a large enough effect; inconclusive = small, poorly fitted or top-dose-only effect, or another doubt; inactive = no such curve, though single readings can be large or run the other way.
Potency is the fitted concentration of half-maximal effect.

This test is described as follows: Primary qHTS for delayed death inhibitors of the malarial parasite plastid, 48 hour incubation. Conditions: P. falciparum luciferase growth in erythrocytes; series mostly up to 28.7 µM. The text has this:
The goal of this screen is to discover new antimalarial compounds that act by inhibiting the development of the apicoplast in the malarial parasite Plasmodium falciparum. The biochemical processes that make this organelle essential for erythrocytic stage parasites are not well understood. However, antibiotics such as azithromycin and tetracycline, which target the apicoplast translational machinery, have a potent antimalarial effect.
We have developed a cell-based assay that measures parasite growth based on the expression of an integrated copy of a firefly luciferase reporter. To detect small molecules that cause this "delayed death" phenotype, erythrocytes infected with the luciferase-expressing parasites were incubated with compounds for either one or two generations, corresponding to 48 and 96 hours, respectively. Compounds that inhibit parasite growth in the second generation, but not the first, should be enriched in antimalarials that target the apicoplast. Growth inhibition is detected by a decrease in luciferase activity.
Assay Provider: David Fidock and Eric Ekland, Columbia University
Keywords: NIH Roadmap, MLPCN, MLI, MLSMR, qHTS, NCGC, qHTS, malaria, luciferase, viability
Four microliters of culture medium (RPMI 1640 with 0.5% w/v Albumax (GIBCO), 24 mM sodium bicarbonate and 10 ug/mL gentamycin) were dispensed by a Multi-drop Combi into white solid 1536-well plates (Grenier) and 23 nL compound was added by a pin tool. Four microliters of infected erythrocytes (2% hematocrit, 0.1% parasitemia final concentration) in culture medium were dispensed and the plates incubated for 48 hours at 37 C in 5% CO2. Two microliters of luciferase detection reagent was added and luminescence was detected by a ViewLux (PerkinElmer) reader.
(In general: qHTS replaces the single test concentration by a dilution series.)
Take `COC(=O)c1c(C)[nH]c(C(=O)NCCc2ccc(S(N)(=O)=O)cc2)c1C`: the Potency result was “inactive”.

For the molecule `COc1ccc(C2(O)C(=O)Nc3ccccc32)cc1` (stereo not drawn), the Potency result was “inactive”.

Turning to `COCCNC(=O)c1ccc2c(c1)ncn2-c1ccc(C)c(Cl)c1`, the Potency result was “inactive”. On the same count and under the same terms, the same measure for `Cc1ccccc1CN1C[C@@H]2C[C@@H](c3cn(C)nc3-c3ccccc3)N3CCC[C@@]23C1=O`: 6.57 µM (active).

With `COC(=O)C1=C(c2ccc(-c3ccccc3)c(F)c2)C[C@@H]2CC[C@H]1N2C(=O)NCc1ccc(F)cc1`, the Potency was 13.1 µM (active). On to `CC(Sc1nnc(-c2cccs2)n1C1CC1)C(=O)NCC1CCCO1` (stereo not drawn), for which the Potency result was “inactive”.

Consider `Cc1ccc(-c2nnn(CC(=O)N(Cc3ccco3)C(C(=O)NC(C)(C)C)c3ccncc3)n2)o1` (stereo not drawn), for which the Potency is 14.7 µM (active). Still for that read-out and setting: the same measure for `O=C(NC(Cc1ccccc1)C(=O)N1CCCC(C(F)(F)F)C1)c1ccccc1` (stereo not drawn): “inactive”; for `CN(c1ccccc1)S(=O)(=O)c1cccc(C(=O)NNC(=O)c2ccncc2)c1`: “inactive”. On to `CCOc1ccccc1NS(=O)(=O)c1c[nH]c(C(=O)OC)c1`, for which the Potency entry is “inactive”. Same read-out and setting: the same measure for `Cc1cc(C)c(NC(=O)C[N+](C)(C)CC(O)COc2cccc3ccccc23)c(C)c1` (stereo not drawn): 5.22 µM (active); for `Cc1cc(O)c(C2(O)C(=O)Nc3ccccc32)cc1C` (stereo not drawn): “inactive”. As for `COC(=O)c1ccc(C(=O)OC)c(NC(=S)N2CCN(c3cc(Cl)ccc3C)CC2)c1`, the Potency entry was “inactive”. On the same count and under the same terms, the same measure for `C#CCOCCOCCOCCNc1nc(N2CCN(C(=O)[C@H](CCC(=O)O)n3cc(C(N)CO)nn3)CC2)nc(N2CCN(C(=O)[C@H](CCCCN)n3cc(C(N)[C@H](C)CC)nn3)CC2)n1` (stereo partly drawn): “inactive”; for `CCOC(=O)c1cccc(NS(=O)(=O)c2c(C(=O)N3CCCCCC3)c(C)n(C)c2C)c1`: “inactive”. As for `C#CCOCCOCCOCCNc1nc(N2CCN(C(=O)[C@H](CCC(=O)O)n3cc(C(N)CO)nn3)CC2)nc(N2CCN(C(=O)[C@H](Cc3ccc(O)cc3)n3cc(C(N)[C@H](C)CC)nn3)CC2)n1` (stereo partly drawn), the Potency result was “inactive”.

Consider `COc1cccc(NC(=O)COC(=O)/C=C/c2ccco2)c1`, for which the Potency entry is “inactive”. `COC(=O)C1=C(c2cccc(OCc3ccccc3)c2)C[C@@H]2CC[C@H]1N2C(=O)NNCc1ccccc1`: the Potency was 8.28 µM (active).

Turning to `CC(C)n1c(C(O)c2ccccc2)nc2ccccc21` (stereo not drawn), the Potency result was “inactive”. With `C/C(=N\NC(=O)c1cc(-c2ccc(O)cc2)nc2ccccc12)c1cccnc1`, the Potency entry is “inactive”. For `COc1ccc(OC)c(NC(=O)CCN2CCC(C)CC2)c1`, the Potency result was “inactive”. The same measure, in the same setting: the same measure for `C=CCN1C=C2C(=O)C(C)(OC(=O)CCc3ccccc3)C(=O)C=C2C=C1c1ccc(C#N)cc1` (stereo not drawn): 11.7 µM (active); for `COc1ccc(CNCCc2c[nH]c3ccccc23)cc1OC`: “inactive”.

In the case of `Cc1cccc(Nc2nnc(SCC(=O)c3c(N)n(C4CC4)c(=O)[nH]c3=O)s2)c1C`, the Potency is 11.7 µM (active). On the same count and under the same terms, the same measure for `O=C(CCN1C(=O)[C@H]2CC=CC[C@H]2C1=O)NCc1nc(-c2ccccc2)no1`: “inactive”; for `O=C(NC1CCCCCC1)C1CCN(C(=O)c2ccc(Cl)cc2)CC1`: “inactive”; for `COCCN1CCN(C(=O)c2cc(COc3ccc(F)cc3Cl)on2)CC1`: “inactive”. Turning to `O=S(=O)(c1ccc(F)cc1)N1CCN(C(=S)NC2CCCC2)CC1`, the Potency was 7.38 µM (active). As to `CCc1nnc(NC(=O)CSc2nc3ccccc3c(=O)n2CCCOC)s1`, the Potency entry was “inactive”. As to `COc1ccc(C[C@H](C(=O)O)N2C(=O)c3ccc(C(=O)O)cc3C2=O)cc1`, the Potency entry is “inactive”. Still for that read-out and setting: the same measure for `O=C(CCN1C(=O)C2CCCCC2C1=O)Nc1ccc(OC(F)F)cc1` (stereo not drawn): “inactive”; for `CC(C)c1ccc(Nc2ncccc2C#N)cc1`: “inactive”; for `CC(OC(=O)CCCOc1ccccc1)C(=O)Nc1ccc(Cl)cn1` (stereo not drawn): “inactive”. With `Cc1cccc(C(=O)OC(C)CN2CCCC2)c1` (stereo not drawn), the Potency result is “inactive”. Regarding `Cc1ccc(S(=O)(=O)NCC(=O)Nc2ccc3c(c2)OCCO3)cc1`, the Potency result is “inactive”.

Turning to `COc1cc(NC(=O)N2CCOCC2)cc(OC)c1`, the Potency entry was “inactive”. Take `O=S(=O)(NC1CC2CCC1C2)c1ccc(Cl)cc1` (stereo not drawn): the Potency result was “inactive”.

With `CCOc1ccccc1C(=O)NCCCn1ccnc1`, the Potency entry is “inactive”. For the molecule `CN1CCN(C(CNS(=O)(=O)c2cccs2)c2cccnc2)CC1` (stereo not drawn), the Potency entry was “inactive”. For the molecule `CCOc1ncccc1C(=O)OCC(=O)c1c[nH]c2ccccc12`, the Potency was 13.1 µM (active). For `COc1ccc(C2(C)NC(=O)N(CC(=O)c3ccc4c(c3)OCO4)C2=O)cc1` (stereo not drawn), the Potency result was “inactive”. As to `Cc1nc2ccccn2c(=O)c1NC(=O)c1cccs1`, the Potency result is “inactive”.

Consider `Cc1ccc(C(CC(=O)O)Nc2nc(N3CCCCC3)nc(N3CCCCC3)n2)cc1` (stereo not drawn), for which the Potency result was “inactive”. Consider `CCc1ccc(N2CC(C(=O)N3CCCCCC3)CC2=O)cc1` (stereo not drawn), for which the Potency result is “inactive”. As to `COCCNc1ncnc2c1nc1n2CCCC1`, the Potency entry was “inactive”. As for `C#CCOCCOCCOCCNc1nc(N2CCN(C(=O)[C@H](C(C)C)n3cc(CCO)nn3)CC2)nc(N2CCN(C(=O)[C@H]([C@@H](C)CC)n3cc(CCCN=C(N)N)nn3)CC2)n1`, the Potency entry was “inactive”.

In the case of `COc1ccc(S(=O)(=O)Nc2ccccc2C(=O)N2CCCC2)cc1C`, the Potency entry was “inactive”. With `CCOc1ncccc1C(=O)OCC(=O)NC1CC1`, the Potency result was “inactive”.

In the case of `O=C(NCC1CCCO1)c1ccc(S(=O)(=O)Nc2ccc(F)cc2)cc1` (stereo not drawn), the Potency entry is “inactive”. For the molecule `COc1ccc(NC(=O)C2=C(C)NC(=O)NC2c2ccccc2[N+](=O)[O-])cc1` (stereo not drawn), the Potency entry was “inactive”.

With `COc1ccc([N+](=O)[O-])cc1NCC(=O)c1ccc(C)cc1`, the Potency entry was “inactive”. As for `Cc1cc(NCc2ccco2)n2c(nc3ccccc32)c1C#N`, the Potency was 4.15 µM (active). As to `O=C(CN1CCN(S(=O)(=O)c2ccc(F)cc2)CC1)NC1CC1`, the Potency result was “inactive”. As to `Cc1ccc(CN2CCN(Cc3cn(C)nc3-c3ccccc3)CC2CCO)o1` (stereo not drawn), the Potency result was “inactive”. On the same count and under the same terms, the same measure for `C[C@H](NC(=O)c1nc[nH]c1C(=O)NCC(=O)OC(C)(C)C)C(=O)OCc1ccccc1`: “inactive”; for `O=C(OCC(=O)N1CCc2ccccc21)C1CCCN1S(=O)(=O)c1ccc(Cl)cc1` (stereo not drawn): “inactive”.

Consider `Cc1ccc(S(=O)(=O)NCC(=O)N(CC(=O)NCC2CCCO2)c2cccc(F)c2)cc1` (stereo not drawn), for which the Potency result is “inactive”.

`O=C(NCc1ccccc1Cl)C(=O)NCC1CCCN1S(=O)(=O)c1cccs1` (stereo not drawn): the Potency was 14.7 µM (active). `O=S(=O)(Nc1cc(Cl)ccc1N1CCOCC1)c1ccccc1Cl`: the Potency was 13.1 µM (active). As for `Cc1sc2nc(CSCC(=O)NC3CCCCC3)[nH]c(=O)c2c1C`, the Potency result is “inactive”. For `NC(=O)C1CCN(C(=O)c2ccc(F)c(S(=O)(=O)N3CCOCC3)c2)CC1`, the Potency result is “inactive”. With `O=C(NCCC1CCCCN1S(=O)(=O)c1cccs1)C(=O)Nc1ccc(F)cc1F` (stereo not drawn), the Potency entry was “inactive”. Same read-out and setting: the same measure for `CCC(=O)c1ccc(OC(=O)/C=C/c2cc(OC)c(OC)c(OC)c2)cc1`: “inactive”; for `CC(=O)Nc1ccc(S(=O)(=O)NC2Cc3ccccc3C2)cc1`: “inactive”; for `Cc1cc(C)cc(NC(=O)CN2C(=O)c3ccccc3C2=O)c1`: “inactive”. In the case of `O=C(c1ccncc1)N1CCN(S(=O)(=O)c2cccc([N+](=O)[O-])c2)CC1`, the Potency result was “inactive”. `O=CN1CCN(C(=O)c2ccc(Br)o2)CC1`: the Potency result was “inactive”. On the same count and under the same terms, the same measure for `CCOC(=O)c1c(NC(=O)C2(C)Cc3ccccc3C(=O)O2)sc2c1CCCC2` (stereo not drawn): “inactive”; for `O=C(NCc1ccccn1)C1CCN(S(=O)(=O)c2ccc(Br)cc2)CC1`: “inactive”. With `COc1cc(CCC(=O)N2CCN(c3ccccc3Cl)CC2)cc(OC)c1OC`, the activity change, negative = inhibition is 1.7% [at 0.00184 µM].

Regarding `O=C(COC(=O)Cn1[nH]c(=O)c2ccccc2c1=O)Nc1c(Cl)cccc1C(F)(F)F`, the Potency entry was “inactive”.

Take `CCOC(=O)c1ccc(NC(=O)c2nc[nH]c2C(=O)NCc2ccccc2)cc1`: the Potency result is “inactive”. Regarding `Cc1ccc(-n2c(Cc3cccs3)nnc2SCC(=O)OC(C)C)cc1`, the Potency was 11.7 µM (active). Same read-out and setting: the same measure for `Cc1cc(C)c(CN2CCN(C(=O)Cn3ccc(NC(=O)OCc4ccccc4)nc3=O)CC2)c(C)c1`: “inactive”; for `O=C(COc1ccc(Cl)cc1Cl)N/N=C/c1ccccn1`: “inactive”; for `CCc1nc2ccc(C(=O)N3CCN(c4cccc(Cl)c4)CC3)cc2nc1CC`: “inactive”. As to `CCOC(=O)c1[nH]cnc1C(=O)Nc1ccccc1C`, the Potency result is “inactive”. For `COc1ccc(OCCCCN2CCC(C)CC2)cc1`, the activity change, negative = inhibition is -11.4% [at 0.00184 µM]. Turning to `COc1ccc(CCN2C(=O)c3[nH]nc(-c4ccccc4O)c3C2c2ccc(C)cc2)cc1OC` (stereo not drawn), the Potency was 9.28 µM (active). For `CCNC(=S)Nc1cccc(Cl)c1C`, the Potency result is “inactive”. Same read-out and setting: the same measure for `Cn1c(C(=O)NCCN2CCc3ccccc3C2)cc2c(=O)[nH]c3ccccc3c21`: 13.1 µM (active); for `O=C(CN1C(=O)C2C3CCC(C3)C2C1=O)Oc1ccc2ccccc2c1` (stereo not drawn): “inactive”. As for `Cc1ccccc1NC(=O)COc1cccc2c1CCNC2=O`, the Potency result is “inactive”. In the case of `CC(C)[C@@H]1COC(c2cccc(C3=N[C@H](C(C)C)CO3)c2)=N1`, the Potency entry is “inactive”. On the same count and under the same terms, the same measure for `Cc1ccc(NC(=O)CN(C)C(=O)Cn2nnc(-c3ccccc3)n2)cc1`: “inactive”; for `CCOC(=O)c1ccc(NC(=O)c2cccnc2)cc1`: “inactive”. Consider `NC(=O)COc1ccccc1C(=O)NC12CC3CC(CC(C3)C1)C2`, for which the Potency entry is “inactive”.

Turning to `Cc1ccc(C)n1C(Cc1ccccc1)C(=O)O` (stereo not drawn), the Potency entry is “inactive”. For `COc1ccc(C(C(=O)NC2CCCCC2)N(C(=O)Cc2c[nH]c3ccccc23)c2ccccc2)cc1OC` (stereo not drawn), the Potency was 13.1 µM (active). Take `CCOc1ccc(N2C(=O)CC(N(O)c3ccccc3)C2=O)cc1` (stereo not drawn): the Potency entry was “inactive”.

For the molecule `COc1ccc(-c2nnc(SCC(=O)Nc3cccnc3Cl)n2C)cc1`, the Potency entry was “inactive”. Take `CC(OC(=O)c1cc2ccccc2o1)C(=O)Nc1ccc(N2CCOCC2)cc1` (stereo not drawn): the Potency entry was “inactive”.

For `CCOc1ccc(S(=O)(=O)Nc2ccc(C(=O)NCCCN3CCCC3=O)cc2)cc1`, the Potency entry is “inactive”.

On to `O=C(NCC(c1cccnc1)N1CCN(c2ccccc2)CC1)Oc1ccccc1` (stereo not drawn), for which the Potency was 13.1 µM (active).

With `CCOC(=O)c1c(-c2ccccc2)oc2cc(Br)c(O)c(C=O)c12`, the Potency was 9.28 µM (active). For `O=C(CCC(=O)c1ccccc1)NCc1cccc(C(F)(F)F)c1`, the Potency entry was “inactive”. Regarding `O=C(Cc1c(O)c2ccccc2[nH]c1=O)NCc1ccccc1`, the Potency result is “inactive”.

Turning to `C#CCOCCOCCOCCNc1nc(N2CCN(C(=O)CCCCCCCCCCNC(=O)[C@H]([C@@H](C)CC)n3cc(CCCCN=C(N)N)nn3)CC2)nc(N2CCN(C(=O)CCCCCCCCCCNC(=O)[C@H](CO)n3cc(CCCSC)nn3)CC2)n1`, the Potency was 0.329 µM (active). Same read-out and setting: the same measure for `CCCn1c(N)c(C(=O)CSc2nc3ccccc3c(=O)n2-c2ccc(OC)cc2)c(=O)[nH]c1=O`: “inactive”. Still for that read-out and setting: the same measure for `CCOC(=O)c1c(NC(=O)Cn2nc(C(F)(F)F)cc2C)sc2c1CCC2`: 14.7 µM (active). Regarding `CCOCC(=O)Nc1ncc(S(=O)(=O)c2ccc([N+](=O)[O-])cc2)s1`, the Potency entry was “inactive”. In the case of `CN(C)c1nc(Nc2ccc(Cl)c(Cl)c2)nc(N(C)C)n1`, the Potency result is “inactive”. Still for that read-out and setting: the same measure for `O=C(COC(=O)c1ccccc1)Nc1ccc(Cl)cc1C(=O)c1ccccc1`: “inactive”.
